According to PubChem BioAssay (NCATS):
Results filed as inconclusive are left out. Values without a mark were called inactive. Calls follow the shape of the dose curve; as a rule, active = well fitted cell-killing curve with a large enough effect; inconclusive = small, poorly fitted or top-dose-only effect, or effect the other way; inactive = no such curve, though single readings can be large or run the other way.

test: Cell Viability - LYMP2-005 (AID 967); conditions: LYMP2-005 lymphoblastoid cell viability; series mostly up to 92.2 µM; activity change, negative = viability loss: at the top concentration
Source text: NIH Chemical Genomics Center [NCGC]
NIH Molecular Libraries Screening Centers Network [MLSCN]
National Institutes of Environmental Health Sciences [NIEHS]
National Toxicology Program [NTP]
We have developed a 1536-well cell-based assay for quantitative high throughput screening (qHTS) against a number of cell lines to determine in vitro cytotoxicity of small molecules. This particular assay uses a human lymphoblastoid cell line (LYMP2-005) purchased from Coriell Institute for Medical Research.
NCGC Assay Protocol Summary:
The CellTiter-Glo luminescent cell viability assay (Promega) is a homogeneous method to measure the number of viable cells in culture. The end point readout of this assay is based on quantitation of intracellular ATP, an indicator of metabolic activity, using the luciferase reaction. Luciferase catalyzes the oxidation of beetle Luciferin to oxyluciferin and light in the presence of ATP. The luminescent signal is proportional to amount of ATP present.
Using the CellTiter-Glo luminescent cell viability assay, the amount of cellular ATP was measured in the lymphoblastoid cell line with complete culture medium following compound treatment for 24 hours. The assay was performed in opaque white Kalypsys 1536-well plates. In the screen, tetraoctylammonium bromide was used as positive control. Library compounds were measured for their ability to cause acute toxicity in the cell line, as reflected by a decrease in intracellular ATP levels, in a concentration-dependent manner. […] AC50 values were determined from concentration-response data modeled with the standard Hill equation.
qHTS protocol for CellTiter Glo lymphoblastoid cellular assay
[Step] [Parameter] [Value] [Description]
1. Reagent; 5 uL; 2500 lymphoblastoid cells/well
2. Time; 5 hr; 37 C incubation
4. Controls; 23 nL; Tetraoctylammonium bromide 6.4pM to 92 uM
5. Time; 24 hr; 37 C incubation
6. Reagent; 5 uL; CellTiter Glo reagent
7. Time; 30 min; Room Temperature
8. Detection; Luminescence; Viewlux plate reader
Keywords: cell viability, cytotoxicity, lymphoblastoid cell line, luminescence, NTPHTS, NTPHTS_NCGC, NIEHS, DSSTox, MLSMR, MLSCN, NIH Roadmap, qHTS, NCGC

Row | Compound | activity change, negative = viability loss
1 | Nc1ncc([N+](=O)[O-])s1 | 12.6%
2 | Cc1ccc(N=C=O)cc1N=C=O | 8.48%
3 | O=C(Cl)c1ccccc1F | 5.44%
4 | Cc1ccc(N)cc1Cl | 8.13%
5 | Nc1cc(Cl)ccc1O | -17.2%
6 | Nc1cccc2ccccc12 | 0.399%
7 | O=C(O)C(Br)CBr (stereo not given) | -19%
8 | O=S(=O)(Cl)c1ccccc1 | -11.7%
9 | ClCCOCOCCCl | 5.16%
10 | N#CCCCCC#N | -0.437%
11 | BrCC(Br)C1CCC(Br)C(Br)C1 (stereo not given) | 6.78%
12 | Clc1cccc(Cl)c1 | 13.8%
13 | CCCN(CCC)c1c([N+](=O)[O-])cc(C(F)(F)F)cc1[N+](=O)[O-] | 11.9%
14 | c1ccoc1 | 1.28%
15 | O=c1ccc(=O)[nH][nH]1 | -8.52%
16 | Cc1ccccc1[N+](=O)[O-] | -6.41%
17 | C=CCBr | -11.6%
18 | CC(=O)[O-].CC(=O)[O-].CC(=O)[O-].[Cr+3] | -4.66%
19 | O=[N+]([O-])c1ccc2c3c(cccc13)CC2 | -3.18%
20 | OCCOCCO | 8.4%

Row | Compound | activity change, negative = viability loss
21 | Nc1ccc([N+](=O)[O-])cc1N | 1.12%
22 | CCC[N+](=O)[O-] | 1.22%
23 | Cc1cccc(C)c1N | 5.54%
24 | CCN(CC)CCO | 16.9%
25 | Cc1ccc(N)cc1C | -9.94%
26 | C/C=C/C=O | -2.41%
27 | O=C(O)C(Cl)Br (stereo not given) | -14.7%
28 | ClC(Cl)C(Cl)Cl | -0.446%
29 | CC(C)[C@]12CC(=O)[C@H](C)[C@H]1C2 | 17.3%
30 | CC(C)C#N | 0.902%
31 | Nc1ccc2ccccc2c1 | 4.39%
32 | Oc1c(Cl)c(Cl)cc(Cl)c1Cl | 2.49%
33 | CCSC(=O)N1CCCCCC1 | 7.79%
34 | NNC(N)=S | 7.36%
35 | Nc1ccc(Cc2ccc(N)c(Cl)c2)cc1Cl | -0.608%
36 | COc1c(C(C)(C)C)cc([N+](=O)[O-])c(C)c1[N+](=O)[O-] | 6.49%
37 | C=CC(=O)OCCN(C)C | 10.1%
38 | Nc1ccc(-c2ccc(N)cc2)cc1 | -1.4%
39 | CCCCC(=O)Cl | -3.37%
40 | Cc1ccc([N+](=O)[O-])cc1 | 10.1%
